Results on 17 molecules are retold here after PubChem BioAssay (NCATS).

Structures are written as SMILES. Inconclusive results are not listed. Values without a mark were called inactive. Active and inactive are the calls of the source. Calls come from the whole dose curve.
Potency is the fitted concentration of half-maximal effect.

The target in the test is Cytochrome P450 1A2 (Homo sapiens) (UniProt P05177). The experiment in a line: p450-cyp1a2 (AID 410).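 For activity change, negative = inhibition: -100% = full effect of reference inhibitor.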 The settings on record: recombinant CYP1A2, luciferin-ME demethylation, luminescence; series mostly up to 11.4 µM; activity change, negative = inhibition: at the top concentration. A digest of the protocol: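 Luminescent readout of luciferin formed from Luciferin-ME by human CYP1A2; data normalized against complete inhibition by 57 uM furafylline. Enzyme 20nM, substrate 100uM at Km, 100mM KPO4 buffer, 60 min reaction at room temperature.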
Cytochrome P450 1A2 (Homo sapiens), sequence (P05177 whole entry, looked up): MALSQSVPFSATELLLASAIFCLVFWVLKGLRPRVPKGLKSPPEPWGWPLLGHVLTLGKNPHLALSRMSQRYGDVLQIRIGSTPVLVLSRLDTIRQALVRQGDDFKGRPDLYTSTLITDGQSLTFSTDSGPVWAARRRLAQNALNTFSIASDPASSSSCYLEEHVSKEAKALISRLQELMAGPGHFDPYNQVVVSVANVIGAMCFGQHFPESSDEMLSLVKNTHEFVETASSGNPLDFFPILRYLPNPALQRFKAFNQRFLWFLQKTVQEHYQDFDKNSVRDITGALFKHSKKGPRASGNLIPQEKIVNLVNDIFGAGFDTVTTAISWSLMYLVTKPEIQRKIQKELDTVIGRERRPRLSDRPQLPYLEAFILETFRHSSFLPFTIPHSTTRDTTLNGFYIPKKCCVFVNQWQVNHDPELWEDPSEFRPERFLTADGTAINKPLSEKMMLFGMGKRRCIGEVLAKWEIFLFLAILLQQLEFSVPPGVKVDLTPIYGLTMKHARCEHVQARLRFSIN
For the molecule `O=C(O)CC(CC(=O)O)n1cccc1`, the “activity change, negative = inhibition” value was -4.8%.
The same measure, in the same setting: with `CC(C)(CN)CN` the figure was 2.9%.
For the molecule `O=C(O)NCC1CCCCC1` (tested in a mixture with another compound), the “activity change, negative = inhibition” value was -10.2%.
Consider `O=C(O)CCC(=O)c1ccc2ccc3cccc4ccc1c2c34`, for which the Potency is 1260 nM (active).
Take `O=C(O)c1cc2ccccc2c(S(=O)(=O)O)c1O`: the “activity change, negative = inhibition” value was 6.6%.
`CCCCN1CSC(=S)N(Cc2ccccc2)C1`: the Potency is 3980 nM (active).
Regarding `COCCn1c(=O)c(-c2cc(F)cc(F)c2)nc2cnc(Oc3ccccc3)nc21`, the Potency was 5010 nM (active).
On to `S=C(Nc1ccc2cn[nH]c2c1)Nc1ccc2cn[nH]c2c1`, for which the Potency was 126 nM (active).
`CC(C)NC1(C(N)=O)CCN(Cc2ccccc2)CC1`: the activity change, negative = inhibition is 7.6% [at 2.29 µM].
For `O=C1/C(=C/c2cccnc2)SC(=S)N1Cc1ccco1`, the Potency was 501 nM (active).
`COc1ccc(-c2cc([C@H](O)[C@@H]3CCCCN3)c3ccccc3n2)cc1`: the activity change, negative = inhibition is -11% [at 2.29 µM].
Still for that read-out and setting: with `NCCCc1c(-c2ccccc2)nc(N)[nH]c1=O` the figure was 9.6%.
As for `c1ccc2c(CN3CCN(Cc4c[nH]c5ccccc45)CC3)c[nH]c2c1`, the activity change, negative = inhibition was -18.1% [at 2.29 µM].
Turning to `Cc1cnc(CNc2nc(-c3cccnc3)nc3ccccc23)cn1`, the Potency is 2510 nM (active).
Regarding `c1ccc2c(c1)nnn2CN1CCOCC1`, the “activity change, negative = inhibition” value is -8.1%.
The same measure, in the same setting: with `CC[C@H](C(=O)c1cccs1)C(O)(C(F)(F)F)C(F)(F)F` the figure was -17.5% [at 2.29 µM].
As for `N=C(N)SCc1ccc(Cl)cc1Cl` (tested in a mixture with another compound), the Potency is 3980 nM (active).
